A selection: hits, their analogues and other compounds. The true share with any hit is near 7.1%.
PTK2B oligo ant – antagonists of Pyk2 self-association, primary screen, Q293 cells, FERM NanoBiT luminescence, HTS. z-score (the deposit names both 25 µM and 10 µM). hits give low values. AID 1347419, 2020. 99,000 tested, 0.83% active. Protein-tyrosine kinase 2-beta (Homo sapiens), Q14289;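 active = Z-score of -3 or lower, scaled per plate to the spread of control and sample wells; inactive = z-score above -3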;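 also: negative z-score means lost luminescence so less FERM oligomerization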
M1 ag – M1 muscarinic receptor agonists, primary screen, CHO-M1 cells, Fluo-4 calcium, agonist mode. Muscarinic acetylcholine receptor M1. 64,000 tested, 3% active. Fluo-4 calcium fluorescence; hits give high values. AID 626, 2007. B-score at 10 µM;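 active = fluorescence rise, raw or as B-score row- and column-corrected plate score, outside the 99.7% band of its plate's samples, either direction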
Cav3 T inh – Cav3.2 calcium influx blockers – cell-based, Fluo-4 calcium fluorescence, FDSS, MLSMR library, primary screen | Voltage-dependent T-type calcium channel subunit alpha-1H (Homo sapiens), O95180 | Cav3.2-expressing cells; hits give low values | B-score at 10 µM | 100,000 tested, 4% active | AID 449739, 2010;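 active = single-dose well whose peak fluorescence ratio is a statistical outlier from its plate by either plate-standardised score or position-corrected B-score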
M1 antagonist – antagonists of rat M1 muscarinic receptor. B-score at 10 µM. CHO-M1 cells, Fluo-4 calcium, ACh EC80 antagonist mode; hits give low values. 64,000 tested, 3.4% active;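 active = calcium fluorescence response, raw or row-and-column corrected B-score, differing from the plate sample mean either way at a set confidence level, mostly lower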
Target sequence (P08482 whole entry, looked up): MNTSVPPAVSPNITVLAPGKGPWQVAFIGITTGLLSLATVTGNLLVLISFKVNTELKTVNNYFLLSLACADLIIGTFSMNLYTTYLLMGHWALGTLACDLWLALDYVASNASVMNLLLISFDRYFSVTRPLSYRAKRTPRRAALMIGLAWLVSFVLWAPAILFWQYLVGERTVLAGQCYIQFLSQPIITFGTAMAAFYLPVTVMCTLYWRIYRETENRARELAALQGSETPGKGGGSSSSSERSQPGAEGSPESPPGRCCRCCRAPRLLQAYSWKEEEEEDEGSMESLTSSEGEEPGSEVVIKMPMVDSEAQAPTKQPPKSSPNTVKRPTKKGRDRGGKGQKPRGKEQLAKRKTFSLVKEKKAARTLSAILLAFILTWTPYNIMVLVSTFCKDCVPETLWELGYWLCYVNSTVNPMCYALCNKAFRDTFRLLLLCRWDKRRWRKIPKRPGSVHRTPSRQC
M1 antag confirm – rat M1 muscarinic receptor antagonists, confirmation, CHO cells, Fluo-4 calcium, duplicate; shares compounds with M1 antagonist; ACh EC80 antagonism; hits give low values; calcium response (max-min fluorescence) at 10 µM; 1,700 tested, 43% active;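 active = calcium response below the same-plate mean of wells given acetylcholine alone at its 80%-effect dose, minus 3 SD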;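 also: raw fluorescence intensity difference in arbitrary instrument units and not normalized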
mGluR4 antag – human mGluR4 response to M1 antagonist hits, M1 allosteric modulator project, cell-based, antagonist mode, secondary assay 1; 1,700 tested, 0.9% active; fluorescence response (max-min) at 10 µM; shares compounds with M1 antagonist; CHO-mGluR4 calcium flux, Fluo-4 fluorescence, glutamate EC80; hits give low values;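 active = fluorescence response below the plate's average for near-maximal glutamate wells, less 3 SD of those wells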;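 also: raw unnormalized fluorescence span taken in the window right after glutamate addition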
* hit, by the source's call.

What do the screens show for `COc1ccc(Cc2nc(-c3ccccc3)no2)cc1`?
PTK2B oligo ant: -1.06; M1 ag: 0.14; Cav3 T inh: -2.45; M1 antagonist: -2.11*; M1 antag confirm: 611; mGluR4 antag: 263

Results for c1ccc(N2OCC3Cn4c(nc5ccccc54)C32)cc1 (centres undefined) ?
Cav3 T inh: 0.889

What do the screens show for `COc1cc2c(c(OC)c1CC=C(C)C)C[C@H](c1ccc(O)cc1O)CO2`?
Cav3 T inh: -0.454

Results for CN(C(=O)c1cnccn1)c1nnc(-c2cccnc2)s1 ?
M1 ag: -0.0343; M1 antagonist: 0.917

Results for COc1ccc(CCNc2oc(-c3ccccc3OC)nc2C#N)cc1 ?
PTK2B oligo ant: -1; M1 ag: 0.584; Cav3 T inh: 0.0542; M1 antagonist: -2.11

What do the screens show for `COCCn1nnnc1C(c1ccccc1)N1CCN(c2ccccc2)CC1` (centres undefined)?
PTK2B oligo ant: -2.31; Cav3 T inh: 0.022

What do the screens show for `Cc1ccc2nc3ccc(N4CCCCCCC4)nn3c(=O)c2c1`?
PTK2B oligo ant: 1.71; Cav3 T inh: 0.268

Results for CC(=O)Nc1ccccc1-c1nc2ccccc2nc1OCC(=O)c1ccc2ccccc2c1 ?
PTK2B oligo ant: -2.32; Cav3 T inh: -1.36

Results for COC(=O)c1[nH]c2ccc(Br)cc2c1NC(=O)CN1CCN(C2CCCCC2)CC1 ?
PTK2B oligo ant: 0.63; M1 ag: 0.6; Cav3 T inh: 2.61; M1 antagonist: -7.48*; M1 antag confirm: 324*; mGluR4 antag: 256

Results for CCOC(=O)c1ccc(Oc2c(C)oc3c(CN4CCN(C)CC4)c(O)ccc3c2=O)cc1 ?
PTK2B oligo ant: -0.14; M1 ag: -0.187; Cav3 T inh: 2.02; M1 antagonist: -4.39*; M1 antag confirm: 405*; mGluR4 antag: 250

What do the screens show for `CN1CCN(C2=C(Cl)C(=O)N(Cc3ccccc3)C2=O)CC1`?
PTK2B oligo ant: -0.25; M1 ag: -0.303; Cav3 T inh: -0.631; M1 antagonist: -5.64*; M1 antag confirm: 226*; mGluR4 antag: 214

What do the screens show for `CC(=O)c1ccccc1OCCCN1CCCCC1`?
PTK2B oligo ant: 0.44; M1 ag: 0.133; Cav3 T inh: 0.317; M1 antagonist: -2.3*; M1 antag confirm: 356*; mGluR4 antag: 225

Results for COC(=O)c1cccc(C23CC4(C2)[C@H](CN(Cc2cccnc2)[C@@H]4c2ccccc2)C3c2ccc(C(F)(F)F)cc2)c1 (some centres undefined) ?
Cav3 T inh: -0.717

Results for CC(=O)Nc1ccc(S(=O)(=O)NNC(=O)c2cc3c4ccccc4n(C)c3s2)cc1 ?
PTK2B oligo ant: -0.71; Cav3 T inh: 1.13

How did Cc1cc(N2CCCN(C)CC2)nc2cc(Cl)ccc12 do in these assays?
PTK2B oligo ant: -0.36; M1 ag: -1.26; Cav3 T inh: 0.454; M1 antagonist: -3.71*; M1 antag confirm: 378*; mGluR4 antag: 259

Results for CCN(CC)CCOC(=O)C1(c2ccc(OC)c(OC)c2)CCCC1 ?
PTK2B oligo ant: 0.26; M1 ag: 0.536; Cav3 T inh: 0.0868; M1 antagonist: -10.8*; M1 antag confirm: 165*; mGluR4 antag: 195

How did Cc1ccc(NC(=O)Cn2cccc2)c(Br)c1 do in these assays?
PTK2B oligo ant: 0.17; M1 ag: 0.369; Cav3 T inh: -0.417; M1 antagonist: -2.92*; M1 antag confirm: 566; mGluR4 antag: 247

What do the screens show for `Cc1cc(C)cc(C(=O)N2CC(C)OC(C)C2)c1` (centres undefined)?
PTK2B oligo ant: 0.25; Cav3 T inh: 0.638

What do the screens show for `Cn1c(O)c(C=NCC2CCNCC2)c(=O)n(C)c1=O`?
Cav3 T inh: 1.6

How did Cc1ccc(N(CC(=O)NCc2ccc(F)cc2)S(=O)(=O)c2cccs2)cc1 do in these assays?
PTK2B oligo ant: -1.75; Cav3 T inh: -1.56

What do the screens show for `N#CCSc1nc2c(cc1C#N)CCCCCC2`?
PTK2B oligo ant: -0.81; M1 ag: 0.0621; Cav3 T inh: -2.16; M1 antagonist: -5.32*; M1 antag confirm: 205*; mGluR4 antag: 259
